# E coli growth-1: bacterial growth inhibition, counter-screen for AddAB inhibitors | inhibition, % at 11.9 µM | 330,000 compounds, 0.27% hits | AID 449728 | E. coli V3065 growth, OD600 absorbance, 18 h;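 active = inhibition above the campaign's mean inhibition across all tested compounds plus 3 SD, cut at about 9.9% in these data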;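 note: uninfected addAB+ strain grown without phage in ampicillin broth; 0% = DMSO wells and 100% = ciprofloxacin 0.95 µg/ml wells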
# AddAB inh: less growth of phage-infected E. coli with AddAB; E. coli expressing H. pylori AddAB, absorbance growth; inhibition, % at 11.9 µM; 330,000 compounds, 0.29% hits; AID 435030; in the data active = inhibition above about 12%;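 note: 0% = vehicle wells of infected cells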
# p-CIP stab down: compounds decreasing mouse p/CIP protein stability; F442A p/CIP-EGFP cells, EGFP fluorescence, 16 h; decrease of EGFP signal, % at 10 µM; Q05BA5; 290,000 compounds, 0.01% hits;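 active = EGFP signal decrease of at least 30% at 10 µM or well 3 SD below plate mean, unless failing retest; inactive = the rest, including hits failing retest or dose response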
# phage Ecoli inh: E. coli growth loss with phage present. 360,000 compounds, 0.26% hits. inhibition, % at 11.9 µM. growth absorbance; in the data active = inhibition above about 11%
# Tat export inh: inhibitors of E. coli Tat protein transport. E. coli MC4100 TorA-mCherry Tat export, fluorescence. inhibition, % at 10 µM. 340,000 compounds, 0.036% hits. AID 488895;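 active = mean replicate inhibition at least 50% and at least half of replicates individually reaching 50%; inconclusive = only one of the two criteria met; inactive = neither criterion met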;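 note: exported cargo escapes ClpAP degradation while cytoplasmic cargo is degraded and loses fluorescence; 0% = median of neutral control wells and 100% = median of NaSCN control wells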
# E coli growth-2: E. coli growth inhibition; Escherichia coli growth, OD600, 23 h; active compounds read low; OD600 absorbance (concentration not given with the values); 330,000 compounds, 0.21% hits;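 active = OD600 absorbance below the run mean of sample wells minus 3.6 SD, in any replicate, cut at about 0.56 in these data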
# AddAB conf: growth loss of T4-infected E. coli expressing H. pylori AddAB, confirmed; 880 compounds, 64% hits; shares compounds with AddAB inh; inhibition, % at 11.9 µM; E. coli V3065 expressing H. pylori AddAB, T4 phage, OD; T4 phage with gene 2 nonsense mutations;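 active = mean inhibition above a set limit taken from the earlier primary screen, cut at about 13% in these data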;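 note: higher means less bacterial growth since AddAB block lets phage replicate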
# RecBCD counter: counter-screen: growth loss of RecBCD+ E. coli with mutant T4 phage | E. coli V66 + mutant T4 phage, OD growth | shares compounds with AddAB inh | inhibition, % at 11.9 µM | 880 compounds, 73% hits | AID 488955;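 active = mean inhibition above the mean of solvent-only control wells plus 3 SD, cut at about 4% in these data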;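 note: optical density read after an 18 h incubation at 37 °C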
# bact viab count: counter-screen: bacterial growth inhibition; shares compounds with AddAB inh; bacterial viability, absorbance (AddAB counterscreen); inhibition, % at 11.9 µM; 880 compounds, 35% hits; AID 488956; in the data active = inhibition above about 25%
# Numbers without * were called inactive; i = inactive; u = inconclusive; x = no result given. This is a sample that favours compounds with a hit; in the whole collection about 0.51% have one here.
SMILES,E coli growth-1,AddAB inh,p-CIP stab down,phage Ecoli inh,Tat export inh,E coli growth-2,AddAB conf,RecBCD counter,bact viab count
CCOc1ccc(NC(=O)NNC(=O)c2ccc3ccccc3c2O)cc1,12*,13*,-9,11,-8,0.68,9,12*,11
Cc1cc(C(=O)N2CCN(c3cc(Cl)ccc3C)CC2)on1,-3,127*,5,1,-5,0.67,5,0,-1
CCCn1c(NC(=O)c2cccc(C)c2C)nc2ccccc21,-4,-2,-1,x,8,0.67,x,x,x
CCC1OC(=O)C(C)C(OC2C[C@@](C)(OC)C(O)C(C)O2)C(C)C(OC2OC(C)CC(N(C)C)C2O)[C@](C)(O)CC(C)C(=NOCOCCOC)C(C)C(O)[C@]1(C)O (stereo partly specified),x,x,x,x,x,0.58,x,x,x
Cc1c(Br)c([N+](=O)[O-])nn1C(C)C(=O)NCc1ccco1 (stereo unspecified),6,17*,-10,2,8,0.64,17*,3,12
O=C(NN=Cc1sc2ccccc2c1O)c1ccccc1,x,x,x,x,x,0.62,x,x,x
Cc1nnc(SCC(=O)Nc2ccccc2F)n(N)c1=O,4,0,-15,0,-6,0.74,x,x,x
O=C(Nc1ncccn1)c1ccc([N+](=O)[O-])o1,9,60*,13,14*,7,0.49*,96*,5.6*,18
Nc1c(S(=O)(=O)c2cccc(Cl)c2)c2nc3ccccc3nc2n1/N=C/c1ccc(O)c(O)c1,13*,15*,-6,x,x,x,13*,13*,14
CNC(=S)N1CCC(NC(=O)c2ccco2)CC1,3,5,-8,x,x,0.69,x,x,x
Cc1cc(Cl)c2ccc3ccccc3c2n1,0,0,-1,3,-2,0.69,x,x,x
CCC1(C)Cc2c(sc3nnn(CC(=O)Nc4cccc5ccccc45)c(=O)c23)CO1 (stereo unspecified),-1,-1,-2,1,-13,0.64,x,x,x
CCOc1ccc(NC(=S)N2CCn3c(nc4ccccc43)C2)cc1,13*,21*,-3,x,x,x,28*,19*,24
CCCn1c(NC(=O)c2ccc([N+](=O)[O-])o2)nc2ccccc21,8,15*,x,11,-5,0.63,58*,4.7*,15
Cc1ccc(-c2oc3ccccc3c(=O)c2O)cc1,13*,13*,-8,4,6,0.72,14*,14*,10
Cc1ccc(S(=O)(=O)N/N=C\c2ccc([N+](=O)[O-])o2)cc1,13*,18*,-5,7,-5,x,102*,9.5*,54*
O=C(COc1ccccc1)NCC(c1ccco1)N1CCCCC1 (stereo unspecified),98*,98*,x,2,1,0.6,3,3,0
COC(=O)c1cc(Br)ccc1NC(=O)Nc1ccc(C)cc1,1,5,x,4,6,0.69,x,x,x
Cc1cc(O)c(Sc2ncn[nH]2)cc1NS(=O)(=O)c1ccc(Cl)cc1,-1,1,x,3,6,0.69,x,x,x
Cc1ccc(C)c(NC(=S)NNc2ccc(F)cc2F)c1,-1,2,-8,3,-18,0.64,x,x,x
Cc1ccc(/C=C/C(=O)c2cc(Br)ccc2OC(=O)c2ccco2)cc1,2,1,-23,2,21,0.72,x,x,x
CCCc1[nH]nc2c1C1(C(=O)N(CC)c3ccccc31)C(C#N)=C(N)O2 (stereo unspecified),26*,17*,0,x,-5,0.7,-4,-1,-4
COCCn1c(SCC(=O)Nc2ccc(C(N)=O)cc2)nc2c([nH]c3ccccc32)c1=O,1,0,0,1,2,0.72,x,x,x
CCN1/C(=C/C=C/c2sc3ccccc3[n+]2CC)Sc2ccccc21,9,13*,x,x,i,x,61*,9.1*,14
CCCCNC(=O)O[C@H]1C[C@@H]2CCN3C(=O)CCC[C@H]([C@H]1CC)[C@H]23,2,15*,-10,3,-10,x,-2,1,-4
CC(=O)NC(C)c1cc(Cl)c2cccnc2c1O (stereo unspecified),-9,-7,x,0,-6,0.63,x,x,x
